The values that follow come from PubChem BioAssay.

Active and inactive are the calls of the source.

Assay [1] relates to PRMT1 (protein arginine N-methyltransferase 1). The assay is described as follows: PRMT1 binders on small-molecule microarrays, primary screen, biochemical, small-molecule microarray, 635 nm fluorescence (AID 1088).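 Further: binding of Prmt1 protein to compounds spotted on small-molecule microarray slides.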 The settings on record: small-molecule microarray binding, higher = more signal.
Assay [2] is described as follows: yeast growth modulation, basal conditions, primary screen, YJM789 clinical isolate, OD600, 24 h (AID 1089).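 Further: growth of clinical yeast isolate S. cerevisiae YJM 789 seeded 1000 cells per well; test concentration not given here.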 The following applies: S. cerevisiae YJM789 growth, higher = more signal, called active from +8 up or from −8 down.
A short description of assay [3]: fission yeast growth modulation, primary screen, strain 972, OD600, 24 h, no modulator (AID 1090).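 Further: basal condition with compound alone and no growth modifier present; test concentration not given here.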 The settings on record: S. pombe 972 growth, higher = more signal, called active from +8 up or from −8 down.
Assay [4] can be described thus: S. cerevisiae growth modulation with rapamycin, primary screen, strain BY4716, OD600, 96 h (AID 1091). Further: test concentration not given here. The following applies: higher = more signal, called active from +8 up or from −8 down.
In assay [5] the target is Torsin-1A-interacting protein 2 (Homo sapiens) (UniProt Q8NFQ8). The assay is described as follows: LULL1 binders on small-molecule microarray, primary screen, cell lysate, human LULL1 lysate, 635/667 nm fluorescence (AID 1092).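 Further: probe is lysate of COS7 cells overexpressing human LULL1; score merges per-feature 667 nm fluorescence with signal-to-noise.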 The settings on record: hLULL1 lysate binding, 635 nm fluorescence, higher = more signal.
The nature of assay [6]: E. coli growth modulation, two-sided OD650, primary screen, E. coli filamentation project, strain DRC41, 24 h (AID 1093).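 Further: MC1000 strain lacking acrAB efflux and sulA so SOS filamentation is blocked; test concentration not given here.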 The following applies: OD650, 24 h, higher = more signal, called active from +8 up or from −8 down.
Assay [7] in a line: small-molecule microarray binders of probe aLefty2, primary screen, biochemical, biotinylated probe, 635/667 nm fluorescence (AID 1094).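 Further: score merges spot fluorescence near 667 nm with spot signal-to-noise ratio.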 The settings on record: higher = more signal.
The test system of assay [8] is Noggin (protein binding on small-molecule microarray). The assay is described as follows: Noggin binders on small-molecule microarray, primary screen, biochemical, 635/667 nm fluorescence (AID 1095).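 Further: score merges 667 nm feature fluorescence with signal to noise over triplicate slides.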 The following applies: 635 nm fluorescence, higher = more signal.
Assay [9] addresses Neurogenic locus notch homolog protein 3 (Homo sapiens) (UniProt Q9UM47). Briefly: NOTCH3 binders on small-molecule microarray, primary screen, biochemical, 635/667 nm fluorescence (AID 1096). The following applies: NOTCH3 binding, 635 nm fluorescence, higher = more signal.
Assay [10] is described as follows: small-molecule microarray binders of probe aEGFR, primary screen, biochemical, biotinylated probe, 635/667 nm fluorescence (AID 1097).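 Further: probe is a biotinylated anti-EGFR antibody binding compounds printed on slides; score combines fluorescence near 667 nm and signal to noise of each spot.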 The settings on record: higher = more signal.
In assay [11] the test system is Plasmodium falciparum Sir2 (PF13_0152, Sir2A). The assay is described as follows: pfSir2 binders on small-molecule microarrays, primary screen, biochemical, small-molecule microarray, 635 nm fluorescence (AID 1098).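 Further: score merges spot fluorescence intensity with its signal-to-noise ratio.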 The settings on record: small-molecule microarray binding, fluorescence 635 nm; higher = more signal.
A short description of assay [12]: small-molecule microarray binders of probe aDKK1, primary screen, biochemical, biotinylated probe, 635/667 nm fluorescence (AID 1099).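 Further: score merges 667nm spot fluorescence with signal to noise across triplicate slides; reference of the scale not given here.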 The settings on record: higher = more signal.
Assay [13] in a line: small-molecule microarray binders of probe aCHRDL2, primary screen, biochemical, biotinylated probe, 635/667 nm fluorescence (AID 1100). The settings on record: higher = more signal.
A short description of assay [14]: splicing luciferase reporter signal modulators, primary screen, spliceosome inhibition project, cell-based, HEK293, splice +/- reporter (AID 1101).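 Further: HEK293 cells carrying a splicing-competent luciferase reporter gene; test concentration not given here.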 The following applies: luminescence, 24 h, higher = more signal, called active from +8 up or from −8 down. In general terms: Reporter assays use an easily measured gene product as a stand-in for the process of interest.

The target in assay [15] is Fibroblast growth factor 10 (Homo sapiens) (UniProt O15520). The assay is described as follows: FGF10 binders on small-molecule microarrays, primary screen, biochemical, small-molecule microarray, 635 nm fluorescence (AID 1102). The settings on record: FGF10 binding, fluorescence 635 nm, higher = more signal.
For assay [16], the system named is glycogen synthase kinase-3 (GSK3A per assay name; protocol says GSK3B). The assay is described as follows: GSK3 binders on small-molecule microarrays, primary screen, biochemical, small-molecule microarray, 635 nm fluorescence, GSK3A (AID 1103). Further: the record names both GSK3A and GSK3B. The following applies: small-molecule microarray binding, fluorescence 635 nm; higher = more signal.
For assay [17], the target named is Epidermal growth factor receptor (Homo sapiens) (UniProt P00533). The assay is described as follows: EGFR binders on small-molecule microarrays, primary screen, biochemical, small-molecule microarray, 635 nm fluorescence (AID 1104).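 Further: score merges 667 nm emission intensity with spot signal to noise over triplicate slides.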 The settings on record: EGFR binding, higher = more signal.
In assay [18] the target is Follistatin-related protein 3 (Homo sapiens) (UniProt O95633). Briefly: FSTL3 binders on small-molecule microarrays, primary screen, biochemical, small-molecule microarray, 635 nm fluorescence (AID 1105).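 Further: score merges emission near 667 nm and signal to noise per printed spot across three slides.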 The following applies: FSTL3 binding, higher = more signal.
Assay [19] concerns the target Dickkopf-related protein 1 (Homo sapiens) (UniProt O94907). The assay is described as follows: DKK1 binders on small-molecule microarrays, primary screen, biochemical, small-molecule microarray, 635 nm fluorescence scan (AID 1106).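 Further: score merges emission near 667 nm with signal to noise over three replicate slides.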 The following applies: DKK1 binding, higher = more signal.
Assay [20] relates to Inhibin beta A chain (activin A). Briefly: INHBA (activin A) binders on microarrays, primary screen, biochemical, small-molecule microarray, 635 nm fluorescence scan (AID 1107).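 Further: mouse activin A protein probed at 4.33 µg/mL on printed slides; score merges bound-protein fluorescence near 667 nm with spot signal-to-noise.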 The following applies: small-molecule microarray binding, higher = more signal.

Sequence of Neurogenic locus notch homolog protein 3 (Homo sapiens) (Q9UM47 whole entry, looked up): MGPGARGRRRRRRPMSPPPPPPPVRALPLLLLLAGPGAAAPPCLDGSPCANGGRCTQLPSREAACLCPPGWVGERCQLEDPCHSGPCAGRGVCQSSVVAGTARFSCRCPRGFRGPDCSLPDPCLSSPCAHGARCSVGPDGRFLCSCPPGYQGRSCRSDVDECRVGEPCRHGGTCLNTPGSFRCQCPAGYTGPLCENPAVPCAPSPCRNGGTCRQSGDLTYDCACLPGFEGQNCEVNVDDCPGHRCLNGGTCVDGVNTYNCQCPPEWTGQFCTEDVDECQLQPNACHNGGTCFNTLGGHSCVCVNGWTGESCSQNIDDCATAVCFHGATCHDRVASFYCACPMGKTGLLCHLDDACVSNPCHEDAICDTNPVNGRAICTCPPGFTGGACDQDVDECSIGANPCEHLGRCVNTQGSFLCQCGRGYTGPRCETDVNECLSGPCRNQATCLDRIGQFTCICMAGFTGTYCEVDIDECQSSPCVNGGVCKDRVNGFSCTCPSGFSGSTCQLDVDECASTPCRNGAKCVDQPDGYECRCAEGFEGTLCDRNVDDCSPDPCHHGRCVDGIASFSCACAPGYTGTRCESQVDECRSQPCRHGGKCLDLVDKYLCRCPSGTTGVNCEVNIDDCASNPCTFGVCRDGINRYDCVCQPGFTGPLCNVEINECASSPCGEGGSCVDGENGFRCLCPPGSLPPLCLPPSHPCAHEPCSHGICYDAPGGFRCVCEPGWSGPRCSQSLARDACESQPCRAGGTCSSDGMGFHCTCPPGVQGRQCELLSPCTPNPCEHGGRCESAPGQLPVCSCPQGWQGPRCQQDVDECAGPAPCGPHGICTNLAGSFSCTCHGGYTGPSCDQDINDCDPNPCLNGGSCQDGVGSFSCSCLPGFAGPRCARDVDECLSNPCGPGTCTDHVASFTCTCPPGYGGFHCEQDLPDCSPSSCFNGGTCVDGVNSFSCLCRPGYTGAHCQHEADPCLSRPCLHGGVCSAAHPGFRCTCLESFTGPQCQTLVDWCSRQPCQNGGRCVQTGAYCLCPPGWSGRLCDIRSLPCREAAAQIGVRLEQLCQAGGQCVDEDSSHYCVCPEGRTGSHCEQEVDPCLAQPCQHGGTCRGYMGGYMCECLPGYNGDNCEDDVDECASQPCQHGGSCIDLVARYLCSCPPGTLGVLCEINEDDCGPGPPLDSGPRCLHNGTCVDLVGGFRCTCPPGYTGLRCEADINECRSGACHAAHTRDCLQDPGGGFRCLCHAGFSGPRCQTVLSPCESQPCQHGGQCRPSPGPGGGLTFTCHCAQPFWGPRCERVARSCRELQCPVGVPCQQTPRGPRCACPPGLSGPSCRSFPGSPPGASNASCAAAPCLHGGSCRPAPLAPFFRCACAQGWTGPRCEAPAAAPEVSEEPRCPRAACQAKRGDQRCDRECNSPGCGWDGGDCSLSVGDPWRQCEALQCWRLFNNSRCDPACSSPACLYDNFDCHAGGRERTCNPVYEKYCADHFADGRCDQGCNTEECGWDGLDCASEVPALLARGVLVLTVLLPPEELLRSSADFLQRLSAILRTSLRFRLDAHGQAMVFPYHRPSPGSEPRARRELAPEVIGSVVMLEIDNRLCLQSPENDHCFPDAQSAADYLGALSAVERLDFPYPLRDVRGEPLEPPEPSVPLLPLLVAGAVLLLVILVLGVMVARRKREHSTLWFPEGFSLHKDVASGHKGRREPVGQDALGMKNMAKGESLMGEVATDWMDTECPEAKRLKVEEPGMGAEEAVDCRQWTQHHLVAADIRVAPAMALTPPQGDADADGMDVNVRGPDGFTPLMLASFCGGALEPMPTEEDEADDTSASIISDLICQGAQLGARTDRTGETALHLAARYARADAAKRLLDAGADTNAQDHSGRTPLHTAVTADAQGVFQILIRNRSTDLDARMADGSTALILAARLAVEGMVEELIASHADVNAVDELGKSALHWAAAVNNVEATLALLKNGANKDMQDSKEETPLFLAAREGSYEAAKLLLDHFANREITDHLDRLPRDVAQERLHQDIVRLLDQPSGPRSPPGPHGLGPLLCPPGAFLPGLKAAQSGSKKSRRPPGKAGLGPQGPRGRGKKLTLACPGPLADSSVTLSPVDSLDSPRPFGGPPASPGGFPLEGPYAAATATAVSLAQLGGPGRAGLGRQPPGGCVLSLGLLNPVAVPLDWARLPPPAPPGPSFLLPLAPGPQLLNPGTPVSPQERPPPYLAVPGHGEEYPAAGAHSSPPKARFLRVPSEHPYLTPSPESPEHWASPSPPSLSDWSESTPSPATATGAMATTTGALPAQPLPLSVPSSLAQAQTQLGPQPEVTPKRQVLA
Sequence of Follistatin-related protein 3 (Homo sapiens) (O95633 whole entry, looked up): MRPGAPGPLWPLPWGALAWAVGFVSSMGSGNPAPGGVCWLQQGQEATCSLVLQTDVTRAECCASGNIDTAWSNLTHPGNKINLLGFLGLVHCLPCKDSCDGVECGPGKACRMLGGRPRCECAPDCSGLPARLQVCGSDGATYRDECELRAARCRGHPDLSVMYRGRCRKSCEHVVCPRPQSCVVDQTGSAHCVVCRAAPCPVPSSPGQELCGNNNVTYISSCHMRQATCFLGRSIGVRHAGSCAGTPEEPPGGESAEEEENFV
Sequence of Dickkopf-related protein 1 (Homo sapiens) (O94907 whole entry, looked up): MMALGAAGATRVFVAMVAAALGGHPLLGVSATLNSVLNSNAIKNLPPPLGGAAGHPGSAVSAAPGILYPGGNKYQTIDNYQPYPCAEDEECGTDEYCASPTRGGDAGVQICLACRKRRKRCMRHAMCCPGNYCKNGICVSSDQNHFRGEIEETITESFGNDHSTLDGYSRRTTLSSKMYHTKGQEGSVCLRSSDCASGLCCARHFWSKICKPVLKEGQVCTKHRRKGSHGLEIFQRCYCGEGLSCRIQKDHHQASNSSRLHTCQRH
Sequence of Epidermal growth factor receptor (Homo sapiens) (P00533 whole entry, looked up): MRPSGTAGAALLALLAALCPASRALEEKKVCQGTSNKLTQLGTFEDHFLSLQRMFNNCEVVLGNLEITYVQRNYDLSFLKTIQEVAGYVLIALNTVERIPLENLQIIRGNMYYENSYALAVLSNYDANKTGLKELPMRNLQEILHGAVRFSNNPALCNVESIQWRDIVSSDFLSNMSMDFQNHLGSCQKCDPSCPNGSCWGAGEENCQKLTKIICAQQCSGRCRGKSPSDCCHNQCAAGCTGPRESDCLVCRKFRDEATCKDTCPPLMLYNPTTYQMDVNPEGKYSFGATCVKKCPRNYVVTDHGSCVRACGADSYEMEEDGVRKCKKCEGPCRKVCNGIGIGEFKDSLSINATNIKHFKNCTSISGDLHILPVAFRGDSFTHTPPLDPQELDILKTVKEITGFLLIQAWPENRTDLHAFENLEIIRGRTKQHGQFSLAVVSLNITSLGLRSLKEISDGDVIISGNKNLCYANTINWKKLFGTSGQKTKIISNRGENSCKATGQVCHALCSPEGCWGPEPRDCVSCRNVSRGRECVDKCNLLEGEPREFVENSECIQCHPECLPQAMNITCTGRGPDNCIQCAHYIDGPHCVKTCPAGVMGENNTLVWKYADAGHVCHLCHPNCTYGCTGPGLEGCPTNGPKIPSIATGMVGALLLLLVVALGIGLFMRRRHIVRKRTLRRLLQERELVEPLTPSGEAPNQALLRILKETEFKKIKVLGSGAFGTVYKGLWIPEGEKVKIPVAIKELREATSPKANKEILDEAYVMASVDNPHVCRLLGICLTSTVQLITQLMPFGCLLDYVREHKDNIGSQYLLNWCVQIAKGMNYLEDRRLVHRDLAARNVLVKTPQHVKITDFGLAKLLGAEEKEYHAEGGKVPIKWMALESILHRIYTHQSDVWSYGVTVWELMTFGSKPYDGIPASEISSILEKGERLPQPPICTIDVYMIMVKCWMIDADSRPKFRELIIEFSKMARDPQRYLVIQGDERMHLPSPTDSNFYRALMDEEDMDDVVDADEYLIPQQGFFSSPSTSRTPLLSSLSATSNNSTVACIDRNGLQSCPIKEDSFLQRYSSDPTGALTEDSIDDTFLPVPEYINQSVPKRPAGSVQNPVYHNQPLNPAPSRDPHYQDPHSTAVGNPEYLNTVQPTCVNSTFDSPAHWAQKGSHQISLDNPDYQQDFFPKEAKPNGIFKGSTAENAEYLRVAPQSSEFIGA
Sequence of Torsin-1A-interacting protein 2 (Homo sapiens) (Q8NFQ8 whole entry, looked up): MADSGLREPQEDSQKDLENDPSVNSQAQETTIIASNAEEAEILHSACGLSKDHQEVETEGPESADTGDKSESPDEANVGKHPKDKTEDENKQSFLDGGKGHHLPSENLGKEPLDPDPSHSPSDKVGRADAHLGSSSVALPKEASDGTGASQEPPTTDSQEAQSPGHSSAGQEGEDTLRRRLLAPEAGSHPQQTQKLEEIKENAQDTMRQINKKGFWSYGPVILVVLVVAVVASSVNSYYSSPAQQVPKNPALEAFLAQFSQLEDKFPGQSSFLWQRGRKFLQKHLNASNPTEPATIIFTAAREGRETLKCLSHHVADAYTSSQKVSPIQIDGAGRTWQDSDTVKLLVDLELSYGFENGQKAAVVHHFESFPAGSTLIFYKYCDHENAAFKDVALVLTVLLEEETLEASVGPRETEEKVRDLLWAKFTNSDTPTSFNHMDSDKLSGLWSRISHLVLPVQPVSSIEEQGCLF
Sequence of Fibroblast growth factor 10 (Homo sapiens) (O15520 whole entry, looked up): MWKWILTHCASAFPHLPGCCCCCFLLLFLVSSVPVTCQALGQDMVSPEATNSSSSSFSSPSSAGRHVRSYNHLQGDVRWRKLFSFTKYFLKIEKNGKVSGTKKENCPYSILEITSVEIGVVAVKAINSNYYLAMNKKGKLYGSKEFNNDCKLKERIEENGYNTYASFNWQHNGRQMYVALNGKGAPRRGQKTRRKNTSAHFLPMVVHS

Take `C=C(COC)C(=O)CC[C@H](OC(=O)c1ccccc1-c1ccccc1C(=O)O)c1cccc(OCCO)c1`: the composite z-score is 1.54 in assay [1]; 4.32 in assay [5]; -0.195 in [7]; 2.09 in assay [8]; 0.985 in [9]; 0.0004 in assay [10]. Also, the composite z-score in [11] was 1.74; in assay [12], -0.0615; in assay [13], -0.462; in assay [15], 1.71; in [16], 0.829; in [17], 0.397. The composite z-score in [18] was 1.33; in [19], 1.94; in [20], 1.01. Moreover, the z-score in assay [2] is -22.6 (active); in assay [3], -20.5 (active); in assay [4], -3.63 (inactive); in [6], 0.573 (inactive); in [14] it was -3.03 (inactive).

Consider `CC1=C([C@H](O)CCc2ccccc2)[C@H](CO)[C@@H]2C(=O)N(Cc3ccccc3)C(=O)[C@@H]2C1`, for which the composite z-score was -0.262 in assay [1]; -0.2 in assay [5]; 0.0769 in assay [7]; 0.932 in assay [8]; 0.497 in [9]; -0.085 in assay [10]. Further, the composite z-score is 0.0539 in assay [11]; -0.264 in assay [12]; -0.551 in assay [13]; 0.27 in [15]; -0.453 in assay [16]; -0.176 in [17]. Besides, the composite z-score worked out at 0.785 in assay [18], 0.28 in [19] and 0.317 in [20]. The z-score is -0.466 (inactive) in [2]; -1.41 (inactive) in assay [3]; -0.873 (inactive) in assay [4]; 1.72 (inactive) in assay [6]; -0.46 (inactive) in [14].

Take `C=CCC(OC(C)=O)[C@@H]1[C@@H](N(Cc2cccc3ccccc23)C(=O)Cc2ccc(F)cc2)c2cc(OCCCO)ccc2N1C(=O)Cc1ccc2ccccc2c1` (stereo not given in full): the composite z-score in assay [1] is 0.204; in assay [5], 0.594; in assay [7] it was -0.0197; in assay [8], -0.594; in assay [9], -0.0809; in assay [10] it was -0.121. In addition, the composite z-score in [11] is -0.182; in assay [12], -0.0551; in assay [13], 0.315; in assay [15] it was 0.2; in [16], -0.236; in assay [17], -0.285. Further, the composite z-score was -0.0987 in assay [18], -0.619 in assay [19] and 1.07 in [20]. The z-score is -0.167 (inactive) in assay [2]; 1.1 (inactive) in assay [3]; -0.276 (inactive) in [4]; 0.348 (inactive) in assay [6]; -0.395 (inactive) in assay [14].

Turning to `CCCC=C(CCC)[C@@H](NC(=O)c1ccc(C(F)(F)F)cc1)c1ccccc1`, the composite z-score in assay [1] was 0.626; in assay [5], 2.03; in [7] it was -0.0038; in assay [8], -0.0491; in assay [9], 0.417; in assay [10], -0.0565. In addition, the composite z-score was 0.658 in assay [11]; 0.559 in [12]; 0.622 in assay [13]; -0.433 in assay [15]; 0.662 in assay [16]; -0.405 in assay [17]. In addition, the composite z-score was 0.0071 in assay [18], -0.446 in [19] and 0.0953 in assay [20]. The z-score in assay [2] was 0.562 (inactive); in assay [3] it was -0.502 (inactive); in assay [4], 1.62 (inactive); in assay [6], -0.773 (inactive); in assay [14] it was -3.52 (inactive).

On to `CC(C)C[C@@H]1NC(=O)[C@H]2C[C@@H](C(=O)NCCCCCC[N+](C)(C)C)[C@@H](c3ccc(O)cc3)N2C1=O`, for which the composite z-score in assay [1] was 0.423; in assay [5], 1.82; in assay [7], -0.134; in assay [8], 1.12; in assay [9], 0.275; in assay [10] it was -0.149. For the same compound, the composite z-score is 1.46 in assay [11]; -0.196 in assay [12]; 0.0009 in [13]; -0.563 in [15]; -0.595 in [16]; -0.403 in assay [17]. The values for the composite z-score in assay [18], in assay [19] and in [20] were 1.28, 0.505 and 0.446, respectively. Also, the z-score was 0.248 (inactive) in assay [2]; 0.0827 (inactive) in [3]; 0.109 (inactive) in assay [4]; 0.283 (inactive) in assay [6]; -0.177 (inactive) in assay [14].
